Of roughly 7,900 targets only a part is listed; those with a hit were picked by preference. About 0.6% of all pairs of compound and target were hits. Values without a mark were called inactive.
Compound: CC1=CC=C(C=C1)SC2=C3C=C(SC3=CN=C2)C(=O)N
Assay: log2 fold change, soluble protein after heating vs DMSO (PISA); higher = thermal stabilisation; K562 cells, 10 uM, 30 min; active = over 0.2 and 3.5 SD of the protein, either way, in both replicates (recomputed)
Method in brief: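 K562 cells at 2×10^6 cells/mL were exposed to 10 μM compound for 30 min, then aliquots were heated for 3 min across 48°C-58°C, pooled, and extracted in PBS containing 0.5% NP-40 at 4°C. The supernatant after 21,000xg for 90 min was taken as soluble protein and measured by TMTpro 16plex LC-MS/MS with channel sums equalised. Thermal stability is reported relative to control samples, with values from duplicates. Fold changes are given on a log2 scale.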

UniProt P43362, sequence (P43362 whole entry, looked up): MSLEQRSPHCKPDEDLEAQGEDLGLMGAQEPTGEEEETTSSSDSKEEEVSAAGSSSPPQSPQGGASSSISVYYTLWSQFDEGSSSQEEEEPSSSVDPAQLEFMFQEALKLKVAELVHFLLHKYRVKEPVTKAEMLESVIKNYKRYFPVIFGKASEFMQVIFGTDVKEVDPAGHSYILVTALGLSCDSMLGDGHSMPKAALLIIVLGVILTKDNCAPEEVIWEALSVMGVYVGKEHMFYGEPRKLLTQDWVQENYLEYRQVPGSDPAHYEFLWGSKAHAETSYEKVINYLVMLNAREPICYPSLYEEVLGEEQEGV
UniProt Q08431, sequence (Q08431 whole entry, looked up): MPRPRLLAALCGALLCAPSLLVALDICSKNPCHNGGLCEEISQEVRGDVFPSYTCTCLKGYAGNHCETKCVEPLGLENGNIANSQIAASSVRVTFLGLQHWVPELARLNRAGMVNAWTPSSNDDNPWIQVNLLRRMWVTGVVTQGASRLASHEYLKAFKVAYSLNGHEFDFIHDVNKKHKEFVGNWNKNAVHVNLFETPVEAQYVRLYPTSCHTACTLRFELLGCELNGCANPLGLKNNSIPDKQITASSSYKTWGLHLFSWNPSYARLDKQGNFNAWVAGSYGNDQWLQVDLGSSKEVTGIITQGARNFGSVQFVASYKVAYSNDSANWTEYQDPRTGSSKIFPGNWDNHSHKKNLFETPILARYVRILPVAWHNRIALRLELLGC
UniProt Q9UPY8, sequence (Q9UPY8 whole entry, looked up): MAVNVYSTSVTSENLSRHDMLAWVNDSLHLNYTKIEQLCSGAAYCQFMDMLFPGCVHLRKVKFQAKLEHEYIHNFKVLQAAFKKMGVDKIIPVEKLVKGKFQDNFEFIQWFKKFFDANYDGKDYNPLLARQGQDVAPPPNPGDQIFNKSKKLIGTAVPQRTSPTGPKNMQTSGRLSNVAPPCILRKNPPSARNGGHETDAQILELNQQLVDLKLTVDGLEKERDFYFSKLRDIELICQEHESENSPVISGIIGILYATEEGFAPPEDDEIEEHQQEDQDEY
UniProt Q13422, sequence (Q13422 whole entry, looked up): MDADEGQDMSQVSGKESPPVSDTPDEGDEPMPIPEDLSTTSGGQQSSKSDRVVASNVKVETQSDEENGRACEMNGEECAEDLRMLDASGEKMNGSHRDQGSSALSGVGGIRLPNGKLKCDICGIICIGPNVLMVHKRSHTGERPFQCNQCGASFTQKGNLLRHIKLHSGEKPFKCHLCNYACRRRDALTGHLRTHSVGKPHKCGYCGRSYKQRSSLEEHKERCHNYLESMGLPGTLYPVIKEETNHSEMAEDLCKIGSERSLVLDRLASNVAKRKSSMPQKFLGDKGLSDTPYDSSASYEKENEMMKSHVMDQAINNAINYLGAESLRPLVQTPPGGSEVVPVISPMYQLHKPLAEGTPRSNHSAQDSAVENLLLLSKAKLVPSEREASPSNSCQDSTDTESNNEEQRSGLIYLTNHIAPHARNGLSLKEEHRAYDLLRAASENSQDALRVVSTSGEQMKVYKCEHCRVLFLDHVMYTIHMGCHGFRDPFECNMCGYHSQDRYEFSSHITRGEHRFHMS
UniProt P01130, sequence (P01130 whole entry, looked up): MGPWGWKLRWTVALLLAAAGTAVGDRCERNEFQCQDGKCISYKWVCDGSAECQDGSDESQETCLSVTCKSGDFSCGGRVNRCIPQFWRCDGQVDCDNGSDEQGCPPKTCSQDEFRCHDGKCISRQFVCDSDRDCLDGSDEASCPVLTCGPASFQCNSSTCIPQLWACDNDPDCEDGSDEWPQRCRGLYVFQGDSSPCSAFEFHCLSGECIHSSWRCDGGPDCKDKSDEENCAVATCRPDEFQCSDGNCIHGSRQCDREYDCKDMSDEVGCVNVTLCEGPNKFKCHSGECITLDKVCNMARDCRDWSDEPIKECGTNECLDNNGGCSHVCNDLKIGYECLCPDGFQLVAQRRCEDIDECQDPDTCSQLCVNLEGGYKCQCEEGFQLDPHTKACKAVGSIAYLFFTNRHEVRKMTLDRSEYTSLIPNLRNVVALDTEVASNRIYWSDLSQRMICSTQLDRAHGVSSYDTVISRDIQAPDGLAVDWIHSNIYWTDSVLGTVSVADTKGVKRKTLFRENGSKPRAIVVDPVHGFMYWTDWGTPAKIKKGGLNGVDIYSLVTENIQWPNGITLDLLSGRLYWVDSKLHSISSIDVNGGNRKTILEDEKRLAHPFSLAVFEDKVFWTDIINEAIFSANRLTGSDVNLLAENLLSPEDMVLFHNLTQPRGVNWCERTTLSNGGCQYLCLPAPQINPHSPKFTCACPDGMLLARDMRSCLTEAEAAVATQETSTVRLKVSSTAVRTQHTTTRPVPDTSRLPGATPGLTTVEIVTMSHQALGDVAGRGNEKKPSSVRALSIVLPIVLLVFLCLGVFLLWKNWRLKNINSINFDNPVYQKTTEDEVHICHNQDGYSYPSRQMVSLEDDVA
UniProt Q6P1A2, sequence (Q6P1A2 whole entry, looked up): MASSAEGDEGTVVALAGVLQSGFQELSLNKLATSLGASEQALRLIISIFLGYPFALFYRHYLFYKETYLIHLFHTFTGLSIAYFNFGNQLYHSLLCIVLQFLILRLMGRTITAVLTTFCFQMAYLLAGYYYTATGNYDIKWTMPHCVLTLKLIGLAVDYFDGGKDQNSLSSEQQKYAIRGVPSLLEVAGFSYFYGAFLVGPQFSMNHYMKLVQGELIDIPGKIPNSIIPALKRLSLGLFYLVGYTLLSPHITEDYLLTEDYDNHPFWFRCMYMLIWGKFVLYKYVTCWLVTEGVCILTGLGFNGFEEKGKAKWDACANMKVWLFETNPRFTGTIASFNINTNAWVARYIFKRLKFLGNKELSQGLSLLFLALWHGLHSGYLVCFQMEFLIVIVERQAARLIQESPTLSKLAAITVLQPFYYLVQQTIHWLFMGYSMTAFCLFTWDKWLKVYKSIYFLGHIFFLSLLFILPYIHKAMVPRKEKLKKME
UniProt Q4G0J3, sequence (Q4G0J3 whole entry, looked up): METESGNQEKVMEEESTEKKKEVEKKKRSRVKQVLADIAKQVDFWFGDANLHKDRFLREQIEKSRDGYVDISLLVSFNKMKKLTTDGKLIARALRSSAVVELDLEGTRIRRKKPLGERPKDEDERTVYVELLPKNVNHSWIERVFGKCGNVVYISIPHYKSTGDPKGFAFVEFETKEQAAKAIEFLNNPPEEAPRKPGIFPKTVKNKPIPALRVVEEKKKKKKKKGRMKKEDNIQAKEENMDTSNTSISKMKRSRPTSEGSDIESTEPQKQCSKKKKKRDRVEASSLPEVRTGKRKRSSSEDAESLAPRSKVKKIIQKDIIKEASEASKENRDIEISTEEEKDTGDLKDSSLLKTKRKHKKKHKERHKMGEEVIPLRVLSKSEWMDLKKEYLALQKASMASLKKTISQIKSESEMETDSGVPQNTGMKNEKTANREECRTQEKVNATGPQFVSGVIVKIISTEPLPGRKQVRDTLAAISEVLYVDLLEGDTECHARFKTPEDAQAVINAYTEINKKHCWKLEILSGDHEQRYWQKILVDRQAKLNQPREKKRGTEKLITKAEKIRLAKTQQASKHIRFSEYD
UniProt Q12906, sequence (Q12906 whole entry, looked up): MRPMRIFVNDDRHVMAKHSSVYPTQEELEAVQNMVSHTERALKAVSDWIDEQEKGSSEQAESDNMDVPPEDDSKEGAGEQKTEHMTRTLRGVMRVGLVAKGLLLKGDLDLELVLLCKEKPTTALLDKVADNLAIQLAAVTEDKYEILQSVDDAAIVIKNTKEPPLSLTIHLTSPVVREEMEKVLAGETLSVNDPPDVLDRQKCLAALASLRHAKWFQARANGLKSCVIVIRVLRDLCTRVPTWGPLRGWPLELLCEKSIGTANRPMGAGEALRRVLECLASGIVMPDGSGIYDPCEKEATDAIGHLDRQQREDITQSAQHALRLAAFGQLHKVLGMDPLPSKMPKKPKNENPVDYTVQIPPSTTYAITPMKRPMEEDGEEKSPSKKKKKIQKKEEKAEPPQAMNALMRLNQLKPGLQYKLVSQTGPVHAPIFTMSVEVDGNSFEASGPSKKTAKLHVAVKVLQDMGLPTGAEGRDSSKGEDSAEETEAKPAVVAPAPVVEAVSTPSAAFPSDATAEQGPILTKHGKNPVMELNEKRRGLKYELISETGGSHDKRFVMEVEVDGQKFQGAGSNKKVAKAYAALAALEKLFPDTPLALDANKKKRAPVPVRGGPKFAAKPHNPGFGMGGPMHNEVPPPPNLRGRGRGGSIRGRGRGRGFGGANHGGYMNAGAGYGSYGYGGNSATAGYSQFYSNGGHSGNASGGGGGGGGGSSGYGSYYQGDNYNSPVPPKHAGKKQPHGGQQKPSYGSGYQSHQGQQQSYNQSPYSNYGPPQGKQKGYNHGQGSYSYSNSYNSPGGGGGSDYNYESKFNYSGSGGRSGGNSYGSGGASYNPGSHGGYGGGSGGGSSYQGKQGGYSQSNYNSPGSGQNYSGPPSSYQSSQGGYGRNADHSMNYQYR
UniProt Q8IYU8, sequence (Q8IYU8 whole entry, looked up): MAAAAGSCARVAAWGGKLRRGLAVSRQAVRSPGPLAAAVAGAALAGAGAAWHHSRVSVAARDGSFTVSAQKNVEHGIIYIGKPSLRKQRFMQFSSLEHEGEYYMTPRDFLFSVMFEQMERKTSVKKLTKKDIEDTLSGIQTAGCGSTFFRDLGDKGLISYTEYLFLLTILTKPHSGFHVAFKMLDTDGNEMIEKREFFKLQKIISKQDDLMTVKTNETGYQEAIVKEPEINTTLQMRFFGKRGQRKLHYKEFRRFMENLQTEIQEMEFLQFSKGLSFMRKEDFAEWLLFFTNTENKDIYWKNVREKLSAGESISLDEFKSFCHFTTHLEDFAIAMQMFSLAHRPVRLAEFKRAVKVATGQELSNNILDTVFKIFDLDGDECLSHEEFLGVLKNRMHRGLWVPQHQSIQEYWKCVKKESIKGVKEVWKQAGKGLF

Q: Which log2 fold change does the source give for LPCAT3 (UniProt Q6P1A2) here?
A: The log2 fold change was 0.052.

Q: With MEPCE (UniProt Q7L2J0) as the target, how does the log2 fold change read?
A: The log2 fold change was -0.014.

Q: Which log2 fold change does the source give for LDLR (UniProt P01130) here?
A: Its log2 fold change is 0.006.

Q: ILF3 isoform 7 (UniProt Q12906) was tested. Which log2 fold change did it give?
A: The log2 fold change was -0.087.

Q: How did the log2 fold change turn out when MICU2 (UniProt Q8IYU8) was run?
A: Its log2 fold change is 0.091.

Q: With MAN2B2 (UniProt Q9Y2E5) as the target, how does the log2 fold change read?
A: Its log2 fold change is 0.033.

Q: For LARP7 isoform 3 (UniProt Q4G0J3), which log2 fold change is on record?
A: Its log2 fold change is -0.03.

Q: Which log2 fold change does the source give for IKZF1 (UniProt Q13422) here?
A: Its log2 fold change is -0.007.

Q: How did the log2 fold change turn out when MFGE8 (UniProt Q08431) was run?
A: Its log2 fold change is -0.122.

Q: MAGEA9 (UniProt P43362) was tested. Which log2 fold change did it give?
A: The log2 fold change was -0.005.

Q: Which log2 fold change does the source give for MAPRE3 (UniProt Q9UPY8) here?
A: The log2 fold change was -0.021.

Q: For MAP4 (UniProt E7EVA0), which log2 fold change is on record?
A: The log2 fold change was -0.03.

Q: MDN1 (UniProt Q9NU22) was tested. Which log2 fold change did it give?
A: Its log2 fold change is 0.034.

Q: With MIA2 (UniProt Q96PC5) as the target, how does the log2 fold change read?
A: Its log2 fold change is -0.002.

From the supplement of paper PMC10849652
